Pyk2 oligo antag – Pyk2 (human) oligomerization antagonism. Q293 cells, Pyk2 FERM NanoBiT luminescence; hits give low values. actives 0.83% (n = 99,000). Q14289. z-score (the deposit names both 25 µM and 10 µM);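 active = Z-score of -3 or lower, scaled per plate to the spread of control and sample wells; inactive = z-score above -3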;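 also: negative z-score means lost luminescence so less FERM oligomerization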
Mac1 fbg inh – blocks human CD11b/CD18 adhesion to fibrinogen. P05107+P11215. K562 CD11b/CD18 adhesion to fibrinogen, ATPlite luminescence; Mn2+ added to activate the integrin. inhibition, % at 10 µM. actives 0.54% (n = 93,000). AID 1497;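 active = primary inhibition of 50% or more at 10 µM, then 40% or more on retest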
MRP reversal – compounds reversing MRP-mediated drug resistance; AID 602; actives 0.04% (n = 85,000); H69AR cells + 2 uM doxorubicin, CellTiter-Glo, 72 h; differential viability (reversal), % at 10 µM;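 active = viability drop by adding the cancer drug above about 55%, with treated viability meeting a 40% cutoff, limit read from the data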;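 also: viability without doxorubicin minus viability with 2 µM doxorubicin for each compound; larger differential means the compound sensitizes cells more to doxorubicin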
Mac1 fbg enh – increases human CD11b/CD18 adhesion to fibrinogen; P05107+P11215; K562 CD11b/CD18 adhesion to fibrinogen, ATPlite luminescence; activation, % at 10 µM; actives 0.07% (n = 93,000); AID 1499;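 active = 10 µM primary screen giving 50% or more activity, confirmed by 40% or more on retest at that dose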
Cav3 T inh – inhibitors of human Cav3.2 T-type calcium channel | O95180 | Cav3.2-expressing cells, Fluo-4 calcium fluorescence FDSS; hits give low values | B-score at 10 µM | actives 4% (n = 100,000);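 active = single-dose well whose peak fluorescence ratio is a statistical outlier from its plate by either plate-standardised score or position-corrected B-score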
MRP1 act – activators of MRP-1; actives 0.61% (n = 140,000); AID 799; viability increase, % at 10 µM; H69AR cells + doxorubicin, viability rescue, CellTiter-Glo;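 active = viability gain under doxorubicin at or above a set limit, the compound median plus 3 SD, cut at about 4.7% in these data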;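 also: MRP-1 overexpressing cells given doxorubicin 25 µM after compound pretreatment; 18-22 h compound pretreatment then 72 h with doxorubicin before readout; 0% = doxorubicin-only wells and 100% = vehicle-treated cells without doxorubicin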
Active calls of the source: *; x = no result given. Rows were chosen to be rich in hits. Some 4.1% of all compounds tested hit in one or more screens of this group.

SMILES | Pyk2 oligo antag | Mac1 fbg inh | MRP reversal | Mac1 fbg enh | Cav3 T inh | MRP1 act
CC1CN(S(=O)(=O)c2ccc(C(=O)Nc3ccc(S(=O)(=O)Nc4nccs4)cc3)cc2)CC(C)O1 (stereo unspecified) | x | x | x | x | x | 1.1
CCc1ccc(-c2cc(C(=O)Nc3c(C)n(C)n(-c4ccccc4)c3=O)c3ccccc3n2)s1 | -0.67 | 24.2 | x | -4.5 | -4.28* | -4.9
COc1ccc(-n2c(Cc3cccn3C)nnc2SCC(=O)Nc2nccs2)cc1 | x | -4.0 | -25.2 | 0.0 | -5.96* | -2.2
CCc1cccc(NC(=O)CCc2nc(-c3cccs3)no2)c1 | x | 18.1 | 2.0 | -5.4 | -7.07* | -0.3
COc1ccc(NC(=O)CSc2nncn2C)c([N+](=O)[O-])c1 | -0.15 | -5.6 | x | 0.2 | 0.954 | -1.6
Clc1ccccc1-c1nc(N/N=C/c2cccnc2)c2ccccc2n1 | -1.55 | x | 8.7 | x | 0.6 | -3.5
O=C(NCCO)NC(=S)c1ccccc1 | 0.24 | -4.2 | 2.0 | -0.9 | -0.457 | -2.1
CCOC(=O)c1c(N)sc2c1CCC(C)C2 (stereo unspecified) | 1.49 | 0.0 | 9.4 | -3.6 | -0.0632 | -0.7
O=C(O)c1n[nH]c2c1CCCC2 | 0.89 | -22.2 | 12.1 | -1.0 | -0.88 | -3.4
COc1cccc(N(CC(=O)NC(C)(C)C)C(=O)C2CSC(=O)C2)c1 (stereo unspecified) | 0.58 | 1.6 | 17.2 | 1.3 | 0.67 | -0.1
O=C(CS(=O)(=O)c1ccccc1)Nc1nc(-c2ccccc2)cs1 | -0.69 | 8.6 | 3.5 | 2.9 | -4.92* | -2.3
CC(CS(=O)(=O)c1cccc2cccnc12)N1CCCCC1 (stereo unspecified) | 0.36 | -2.5 | 11.7 | -0.1 | x | -0.4
Cc1ccc(S(=O)(=O)NC2CCCc3ccccc32)cc1C (stereo unspecified) | -0.92 | -40.6 | 12.0 | -2.2 | -4.17* | -3.4
O=C1c2[nH]nc(-c3ccccc3O)c2C(c2cccc(Cl)c2)N1CC1CCCO1 (stereo unspecified) | -2.66 | x | 11.2 | x | x | -2.4
Cc1ccc(-c2nn(-c3ccccc3)c3[nH]c(=O)c(CNCc4ccccc4)cc23)cc1 | -0.06 | x | -4.6 | x | -3.58* | -7.3
CC1=C(C)CS(=O)N(c2ccc(S(N)(=O)=O)cc2)C1 (stereo unspecified) | -0.05 | -0.6 | 4.2 | -6.9 | -7.18* | -0.1
CCCCCCC1CCC(C(=O)NC(CCSC)C(=O)NC(C(=O)OC)C(C)C)CC1 (stereo unspecified) | 0.37 | -2.4 | 11.3 | 5.1 | -6.78* | -3.6
N#C/C(=C/c1ccc(N2CCCCC2)cc1)c1cccc(F)c1 | x | 38.1 | x | -5.9 | x | 1.9
CC1Cc2ccccc2N1C(=O)c1cc2sccc2n1Cc1ccc(F)cc1 (stereo unspecified) | -1.47 | x | 12.6 | x | -5.57* | -2.2
O=C(CN1C(=O)NC2(CCc3ccccc32)C1=O)Nc1ccc(N2CCOCC2)cc1 (stereo unspecified) | -0.57 | -31.0 | x | 0.8 | 0.358 | 0.2
O=c1c2ccsc2ncn1Cc1ccc(Cl)cc1 | -0.99 | x | x | x | -0.872 | -2.1
CCOC(=O)Cc1csc(NC(=O)CSc2nnnn2-c2ccc(CC)cc2)n1 | 1.3 | 8.2 | 12.0 | -3.5 | -5.41* | -2.6
O=S(=O)(Nc1ncnc2sc3c(c12)CCC3)c1ccc(Cl)s1 | -1.94 | 86.8* | -7.6 | -10.2 | -2.85 | -2.3
C=CCC1c2cccc(C(=O)O)c2C(=O)N1c1ccc(Cl)cc1 (stereo unspecified) | -0.17 | -16.7 | 1.9 | -2.1 | 0.674 | -1.4
Nn1c(SCC(=O)Nc2ccccc2F)nc2ccccc2c1=O | -0.95 | -8.5 | 10.6 | -2.5 | 0.686 | 8.8*
O=[N+]([O-])c1ccc2c(c1)C(N1CCOCC1)/C(=C/COc1ccc(F)cc1)O2 (stereo unspecified) | -0.46 | -23.0 | x | 1.4 | -7.26* | -3.1
Cc1ccc(C)c(NC(=O)c2cc(=O)c3ccccc3o2)c1 | x | x | x | x | x | -1.8
O=S(=O)(Nc1nc2ccccc2nc1Nc1ccc2c(c1)OCCO2)c1cccs1 | -1.83 | 90.3* | 2.6 | -2.7 | -3.76* | 0.7
CCOC(=O)c1oc2ccccc2c1CSc1nnnn1-c1ccc(C)cc1 | -1.16 | x | 5.2 | x | -3.9* | -2.0
CCc1ccc(NC(=O)C(C)Oc2nnc(-c3cccs3)c(-c3cccs3)n2)cc1 (stereo unspecified) | -1.3 | 9.0 | -29.1 | 5.0 | -4.41* | 1.2
